# Data: PubChem BioAssay (EPA / NIEHS)
# Active and inactive are the calls of the source. How the source made its calls: active means hit-call score of the fitted dose curve at least 0.9, where 1 is the maximum; inactive means score below 0.9. Peptide text beside a SMILES is read from it.
# Target: Heat shock factor protein 1 (Homo sapiens) (UniProt Q00613)
# Assay: ATG_HSE_CIS: Attagene CIS-FACTORIAL HepG2 Assay for human Heat Shock Transcription Factor 1 (HSE) (AID 2282953)
# Conditions: HepG2 HSE cis-reporter, Attagene RNA transcription; actives raise or lower the signal
# Method: ATG_CIS is a cell-based, multiplexed-readout assay that uses HepG2, a human liver cell line, with measurements taken at 24 hours after chemical dosing in a 24-well plate.ATG_HSE_CIS is one of 52 assay component(s) measured or calculated from the ATG_CIS assay. It is designed to make measurements of mRNA induction, a form of inducible reporter, as detected with fluorescence intensity signals by Reverse transcription polymerase chain reaction (RT-PCR) and Capillary electrophoresis technology.Data from the assay component ATG_HSE_CIS was analyzed into 1 assay endpoint. This assay endpoint, ATG_HSE_CIS, was analyzed with bidirectional fitting relative to DMSO as the negative control and baseline of activity. Using a type of inducible reporter, measures of mRNA for gain or loss-of-signal activity can be used to understand the reporter gene at the transcription factor-level as they relate to the gene HSF1. Furthermore, this assay endpoint can be referred to as a primary readout, because this assay has produced multiple assay endpoints where this one serves a reporter gene function. To generalize the intended target to other relatable targets, this assay endpoint is annotated to the dna binding intended target family, where the subfamily is heat shock protein.
# Human liver HepG2 cells are transiently transfected with multiple reporter transcription units (MRTUs) in 6-well plates using FuGene 6 reagent (Roche; 3 ml FuGene/1 mg DNA). The MRTU constructs are regulated by a cis-regulating element (promoter). […] A major difference between the CIS and TRANS system is that in CIS activities of endogenous TFs are measured, whereas the TRANS assay evaluates changes in activities of exogenous, chimeric NR-Gal4 proteins. […] At the end of 24 hour incubation, total RNA was isolated using TriZol reagent (Invitrogen). The isolated RNA is then reverse-transcribed using oligo(dT) primer and Mo-MLV reverse transcriptase (Invitrogen) with DNAse I (Ambion) treatment for 30 min. The one-tenth of the produced cDNA was amplified by PCR using Taq DNA polymerase (Invitrogen) and two reporter sequence-specific primers. The PCR products were fluorescently labeled by primer extension with 6-arboxyfluorescein (6-FAM) 5'-labeled reporter sequence-specific primer (2 min at 95 C, 20 s at 68 C and 10 min at 72 C) and these products were digested with 5U of HpaI (New England Biolabs) for 2h at 37 C. The fragments were purified using Qiaquick PCR columns (Qiagen), analyzed on an ABI 3130xL genetic analyzer (Applied Biosystems) with peak positions identified by using a set of X-rhodamine (ROX)-labeled MapMarker1000 molecular weight standards (BioVentures). The raw capillary electrophoresis data was processed using Attagraph software (Attagene).
# Chain of Heat shock factor protein 1 (Homo sapiens) (Q00613 whole entry, looked up): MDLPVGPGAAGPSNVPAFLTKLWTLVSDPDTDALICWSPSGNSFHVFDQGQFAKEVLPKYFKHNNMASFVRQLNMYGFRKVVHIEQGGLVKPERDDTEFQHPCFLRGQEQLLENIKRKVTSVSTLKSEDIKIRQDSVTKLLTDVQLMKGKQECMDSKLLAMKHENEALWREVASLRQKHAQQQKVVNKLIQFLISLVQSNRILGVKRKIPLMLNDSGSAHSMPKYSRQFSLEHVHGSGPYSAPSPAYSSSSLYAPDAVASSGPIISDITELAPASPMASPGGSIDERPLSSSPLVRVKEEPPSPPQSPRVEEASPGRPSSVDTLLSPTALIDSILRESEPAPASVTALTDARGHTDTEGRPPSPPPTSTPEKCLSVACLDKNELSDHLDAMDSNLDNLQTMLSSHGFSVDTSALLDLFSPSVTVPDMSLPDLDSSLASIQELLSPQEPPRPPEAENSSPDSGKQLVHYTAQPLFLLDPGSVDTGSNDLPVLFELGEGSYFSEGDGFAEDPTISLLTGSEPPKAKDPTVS
Compound,outcome,AC50
CC12CCC(CC1)C(C)(C)O2,inactive,
O=C1CCCCCCCCCCC1,inactive,
Nc1ccc(C(=O)O)cc1,inactive,
CC1(C)CCC[C@]2(C)[C@H]3CC(=O)O[C@]3(C)CC[C@@H]12,inactive,
CCCCCOC(=O)CCCCC,inactive,
CC(=O)OCc1ccccc1,inactive,
Nc1ccc(O)c([N+](=O)[O-])c1,inactive,
c1ccc2cnccc2c1,inactive,
N#Cc1ccc(C(c2ccc(C#N)cc2)n2cncn2)cc1,inactive,
C1CNCCN1,inactive,
CC(=O)c1ccccc1O,inactive,
CC(=O)CC(=O)Nc1ccccc1C,inactive,
C=CCCCCCCCCC=O,inactive,
C=CC(=O)OCCCCCCOC(=O)C=C,,180 µM (active)
[Cl][Eu]([Cl])[Cl],inactive,
C[Si]1(C)O[Si](C)(C)O[Si](C)(C)O[Si](C)(C)O[Si](C)(C)O1,inactive,
CCCCCC[C@@H](O)C/C=C\CCCCCCCC(=O)OCC(O)CO (stereo not given in full),,184 µM (active)
CC1=CC(C)C(C=O)CC1 (stereo not given),inactive,
CC(C)c1ccc2ncccc2c1,inactive,
Cc1cc(=O)[nH]c(=O)[nH]1,inactive,

Compound,outcome,AC50
CCCCCCCCCCCCCCCCCCOS(=O)(=O)O,,54 µM (active)
CC(Cl)COP(=O)(OCC(C)Cl)OCC(C)Cl (stereo not given),inactive,
COC(=O)[C@H](Cc1ccccc1)NC(=O)[C@@H](N)CC(=O)O (H-Asp-Phe-OMe),inactive,
CC(=O)OC(C)c1ccccc1 (stereo not given),inactive,
CC(C)C(=O)OCCOc1ccccc1,inactive,
CC(C)OC(=O)c1ccccc1,inactive,
CC(CC=O)CC(C)(C)C (stereo not given),inactive,
CC(C)c1cc(C(C)C)cc(C(C)C)c1,inactive,
CCc1cccc(C)c1N(C(=O)CS(=O)(=O)O)C(C)COC (stereo not given),inactive,
CCCCCCCCCC(C)=O,inactive,
C=CC(=O)OCCCCCCCC(C)C,inactive,
CO[Si](CCCS)(OC)OC,inactive,
CN(C)c1ccc2nc3ccc(=[N+](C)C)cc-3sc2c1,inactive,
C=CCOC(=O)c1ccc(C(=O)OCC=C)c(C(=O)OCC=C)c1,inactive,
CCCCCCCCCCCCC,inactive,
CCCCC1C(=O)N(c2ccccc2)N(c2ccccc2)C1=O,inactive,
O=C(O)C1CCC(C(=O)O)CC1 (stereo not given),inactive,
CC1=CCC2CC1C2(C)C (stereo not given),inactive,
CCCCCC1=CCCC1=O,inactive,
CC(C)(CO)C(O)C(=O)NCCCO (stereo not given),inactive,
